# Screening data: PubChem BioAssay, National Center for Advancing Translational Sciences (NCATS)
# TGFb inhibitor – qHTS for Inhibitors of TGF-b; HepG2 CAGA-GFP TGF-b/SMAD3 reporter, GFP fluorescence, 18 h; TGF-beta stimulated, 500 pg/mL final; Potency, µM (doses to about 46.1 µM), usual class: inhibitors; hit rate 1.2% among 410,000; AID 588855, 2011; note: nearly all actives have a fitted effect of over 65% in size
#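 HEPG2 CAGA-GFP, 1000 cells/well; 2 h settle, 37 C; cpd via pin tool; TGF-b 500 pg/mL final; 18 h, 37 C; GFP imaging ex488/em500-530; %Activity normalised to -TGF-b and +DMSO controls; CRC fit, curve class.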
# HepG2 viability – qHTS for Inhibitors of TGF-b: Cytotox Counterscreen | hit rate 0.76% among 410,000 | HepG2 CAGA-GFP viability, ATP luminescence, 18 h | AID 588856, 2011 | Potency, µM (highest dose often 46.1 µM), actives largely listed as cytotoxic
#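 CellTiter-Glo luminescence gave cytotoxicity after 18 hours at 37 degrees C. The cells were HepG2 CAGA-GFP in 1% FBS DMEM, stimulated with 500 pg/mL TGF-beta after compound addition. %Activity was normalised to no-cell wells (complete cell-killing) and DMSO (no toxicity), and curves were fitted and classified.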
# DT40 TDP1 no CPT – qHTS for Inhibitors of human tyrosyl-DNA phosphodiesterase 1 (TDP1): qHTS in cells in absence of CPT. DT40 Tdp1-/- hTDP1 cells, no CPT, ATP luminescence, 48 h. Potency, µM (highest dose often 46.2 µM), usual class: inhibitors. hit rate 15% among 420,000. AID 686978, 2013; note: nearly all actives have a fitted effect of over 55% in size
#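 Camptothecin absent (DMSO only). Human TDP1-complemented DT40 knockout cells, 400 cells/well, 37 °C for minimum 48 hr; ATP measured via CellTiter-Glo, 30 min dark incubation, luminescence.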
# TDP1 cell CPT – qHTS for Inhibitors of human tyrosyl-DNA phosphodiesterase 1 (TDP1): qHTS in cells in presence of CPT | chicken DT40 Tdp1-/-;hTDP1 cells + 20 nM CPT, ATP luminescence, 48 h | Potency, µM (series often up to 46.2 µM), hits mostly inhibitors | hit rate 12% among 420,000; note: nearly all actives have a fitted effect of over 55% in size
#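 Chicken DT40 Tdp1-/- cells complemented with human TDP1, 400 cells/well, exposed to compounds plus 20 nM camptothecin for at least 48 h at 37 C; viability read as ATP content by CellTiter-Glo luminescence.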
# IL1B secr inh – qHTS for Inhibitors of Inflammasome Signaling: IL-1-beta AlphaLISA Primary Screen | THP-1 LPS/ATP IL-1B secretion, AlphaLISA, 16 h; stronger effect = lower value | activity change, % at 57.5 µM | hit rate 4.7% among 360,000 | AID 743279, 2014; in the data active = activity change below about -50%; inconclusive = mostly about -30% to -49%
#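 THP-1 cells pretreated 1 hr with compounds (up to 57.5 uM final), then stimulated with LPS (250 ng/mL final) plus ATP (1.25 mM final); secreted IL-1B measured by AlphaLISA after 16 hr, decreased signal indicating inhibition.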
# TDP1 block – qHTS Assay for Inhibitors of Tyrosyl-DNA Phosphodiesterase (TDP1) | AID 485290, 2010 | Potency, µM (top dose mostly 130 µM), most hits filed as inhibitors | recombinant TDP1, AlphaScreen DNA substrate cleavage | Tyrosyl-DNA phosphodiesterase 1 (Homo sapiens), Q9NUW8 | hit rate 0.28% among 350,000; note: nearly all actives have a fitted effect of over 40% in size
# Target sequence (Q9NUW8 whole entry, looked up): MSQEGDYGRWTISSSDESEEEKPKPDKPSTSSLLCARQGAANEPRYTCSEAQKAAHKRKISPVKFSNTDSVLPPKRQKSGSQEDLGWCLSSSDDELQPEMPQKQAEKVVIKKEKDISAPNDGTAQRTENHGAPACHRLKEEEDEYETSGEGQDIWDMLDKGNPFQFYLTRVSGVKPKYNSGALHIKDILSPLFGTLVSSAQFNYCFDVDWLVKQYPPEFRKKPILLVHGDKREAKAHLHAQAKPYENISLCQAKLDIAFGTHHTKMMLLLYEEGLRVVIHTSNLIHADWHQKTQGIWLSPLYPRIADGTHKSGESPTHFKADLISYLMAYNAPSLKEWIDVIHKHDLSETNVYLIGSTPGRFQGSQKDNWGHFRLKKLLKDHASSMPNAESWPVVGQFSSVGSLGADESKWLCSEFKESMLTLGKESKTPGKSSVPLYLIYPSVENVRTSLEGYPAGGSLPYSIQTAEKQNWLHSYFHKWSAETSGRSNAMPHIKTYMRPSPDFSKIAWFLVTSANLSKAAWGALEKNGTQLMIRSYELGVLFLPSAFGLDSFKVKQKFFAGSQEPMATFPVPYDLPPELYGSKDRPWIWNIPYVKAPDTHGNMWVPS
#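 Recombinant human Tdp1 (E. coli-expressed, 1 nM final) preincubated with compounds 15 min at room temperature, then 5'-biotin/3'-phosphotyrosine-FITC DNA substrate (15 nM final) added for 5 min. AlphaScreen beads (10 ug/ml final) added 10 min; cleavage lowers signal.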
# A number is an active result; – = inactive; ? = inconclusive; · = no result shown; ! = not confirmed by another sample; [ ] = another dose, or the depositor's remark. Compounds with a hit are over-represented: about 18% of the library has one in this group of screens. Unless noted, calls come from the whole dose curve; as a rule, active = well fitted curve in the direction sought with a large enough effect; inconclusive = small, poorly fitted or top-dose-only effect, or another doubt; inactive = no such curve, though single readings can be large; an effect the other way counts as inactive or inconclusive.
SMILES,TGFb inhibitor,HepG2 viability,DT40 TDP1 no CPT,TDP1 cell CPT,IL1B secr inh,TDP1 block
Nc1c(C(=O)NCc2ccco2)c2nc3ccccc3nc2n1CCc1ccccc1,?,–,?,?,-57,–
O=C(NCc1cccc(C(F)(F)F)c1)c1cccc2c1C(=O)c1ccc(N3CCC(Cc4ccccc4)CC3)cc1S2(=O)=O,–,–,7.3µM,?,–,–
COCCCNC(=O)c1ccc(-c2nc3ccccc3nc2-c2ccccc2)cc1,–,–,23µM,?,–,·
COc1ccccc1CNC(=O)COC(=O)c1cccnc1SCC(=O)NCc1ccccc1OC,–,–,?,?,–,–
Cc1ncc(C(O)c2ccccc2)n1Cc1ccccc1 (centres undefined),–,–,23µM,?,–,·
CCCNC(=O)COc1ccc(-c2nn(C)c(=O)c3ccccc23)cc1,–,–,21µM,?,–,·
NS(=O)(=O)c1ccc(NC(=O)Nc2ccc(Cl)cc2)cc1,–,–,16µM,–,–,–
CCNc1nc(Cl)nc(NCCOc2ccc(C)cc2)n1,–,–,–,?,–,–
COc1ccc(-c2noc(CNS(=O)(=O)c3ccc(NC(C)=O)cc3)n2)cc1,–,–,–,?,–,–
Cc1c(C(=O)NCc2ccccc2)oc2c1-c1[nH]ncc1CC2,–,–,–,?,·,–
C=CC[C@H](CC(=O)NCCO)C(=O)N[C@@H](C)COC(=O)[C@H](CC=C)CC(=O)OC(C)(C)C,–,–,–,–,–,–
Cc1ccc(C2CC(=O)Oc3ccc(C(C)(C)C)cc32)cc1 (centres undefined),·,·,·,·,·,–
CCCNC(=O)N1CCN(C(c2ccccc2)c2ccccc2)CC1,–,–,–,–,–,–
Cc1ccc(-c2ccccc2)n1-c1ccc(C(=O)O)cc1,–,–,–,–,–,–
O=C(O)COc1ccc(OCCNC[C@@H](O)COc2ccccc2)cc1,·,·,–,–,·,–
CS(=O)(=O)c1ccc(C(=O)OCC(=O)Nc2ccc(OC(F)(F)F)cc2)cc1[N+](=O)[O-],?,–,10µM,8.9µM,·,–
COc1ccccc1CC(NC(C)=O)C(=O)NC1CCN(C(=O)c2ccc(C)cc2)CC1 (centres undefined),–,–,–,–,–,–[0.0935 µM]
CCOC(=O)c1ccc(NC(=O)CSc2nc(=O)n3cccc(C)c3n2)cc1,–,–,13µM,21µM,?,–
COc1ccc(C(=O)N/N=c2\oc3ccccc3cc2C(=O)NCc2ccccc2)cc1,?,–,15µM,16µM,–,–
FC(F)(F)c1ccc(N2CCN(c3ncnc4c3nnn4Cc3ccccc3Cl)CC2)cc1,–,–,?,?,–,–
CC1CN(Cc2c(O)ccc3c2oc(=O)c2ccccc23)CC(C)O1 (centres undefined),–,–,15µM,15µM,–,–
Cc1cc(C)cc(C(O)c2ncc(-c3cccc(C(F)(F)F)c3)[nH]2)c1 (centres undefined),?,–,?,?,–,·
CC(C)CCNC1=NCCCCC1,?,11µM,–,–,–,–
COc1ccc(CCC(=O)NCCc2csc(-c3cccc(F)c3)n2)cc1,–,–,?,?,·,–
CCN(CC)C(=O)c1ccc(S(=O)(=O)Cc2ccc(C)cc2)c([N+](=O)[O-])c1,–,–,?,?,-68,·
SMILES,TGFb inhibitor,HepG2 viability,DT40 TDP1 no CPT,TDP1 cell CPT,IL1B secr inh,TDP1 block
CN1CCN(CCNC(=O)c2ccc3nc(-c4ccc(F)cc4)c(-c4ccc(F)cc4)nc3c2)CC1,?,–,?,?,-53,–
O=C(C[n+]1ccn(-c2ccccc2)c1)c1ccc([N+](=O)[O-])cc1,?,–,16µM,15µM,–,–
CC#CC(=O)N1CCC(n2nccc2NC(=O)CCc2ccccc2)CC1,–,–,–,–,?,·
O=C(NC1(C(F)(F)F)N=C2SCCN2C1=O)c1ccccc1F (centres undefined),–,–,–,–,–,–
CCCCN(C)C(=O)c1sc(=O)n(CC(=O)c2ccccc2OC)c1C,–,–,?,?,–,·
NC[C@H](O)c1ccc(O)c(O)c1,–,–,?,?,–,2.2µM!
Cc1ccccc1NC(=O)c1ccc(F)c(S(=O)(=O)N2CCN(c3ccccn3)CC2)c1,–,–,11.2µM,28.2µM,–,–
CCCCCc1nc2c(c(=O)c3ccccc3n2C)c(=O)n1Cc1ccc(OC)cc1,–,–,–,–,–,–
CC(O)(c1cccc(F)c1)c1nc(-c2cccc3cccnc23)cs1 (centres undefined),–,–,26µM,?,–,·
O=C(Cn1nc(C(F)F)cc1C1CC1)N1CCCC1,–,–,–,–,–,·
CCCCCn1c(CNC(=O)c2cccs2)nc2ccccc21,–,–,?,?,-54,–
Cc1nn(C)c(C)c1NC(=S)Nc1ccc(S(=O)(=O)Nc2ncccn2)cc1,?,–,–,–,–,–
CCn1ccc(C(=O)Nc2ncc(C)s2)n1,–,–,–,–,–,–
Cc1cccc(CSCc2ccc(C(=O)NCCc3ccccc3)o2)c1,?,–,13µM,?,·,–
COC1=CC(=O)C(O)=C/C1=C\C=C\c1ccccc1,·,·,4.6µM,2.6µM,·,–
Cc1c(C(=O)c2ccccc2)c2ccccn2c1CCc1ccccn1,?,–,–,?,-74,–
O=C(Nc1nc(-c2ccc(S(=O)(=O)N3CCOCC3)cc2)cs1)c1ccccc1,–,–,11.6µM,?,?,–
Cc1cc(S(=O)(=O)Nc2cc(C)c(O)c(C)c2)c(C)s1,–,–,2.91µM,2.59µM,–,–
Cc1cccc(N2C(=O)CC(N(C(=O)c3ccco3)c3cccc(C)c3)C2=O)c1 (centres undefined),–,–,–,–,–,–
